From the supplement of paper PMC6089552
Screen size: about 3,200 compounds; about 300 (9.4%) showed activity. This excerpt belongs to a sample that is enriched for actives.

Tested on: A673/TR/shEF
Assay: cell viability (LOESS-normalised, relative to median of negative controls) (log2 ratio); higher = more viable cells (less compound effect), active = hit call of the paper (over 3 MAD below the median)
Conditions: treatment time: 72 h
Method in brief: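 Doxycycline, present or absent from 24 h before compounds, was used to induce EWS-FLI1 shRNA knockdown in A673/TR/shEF Ewing sarcoma cells at 1,500 per well in 384-well plates. Cells then received library compounds at two or more concentrations, or DMSO controls, for three days. Viability was measured by CellTiter-Glo luminescence on an Envision reader, and per-plate LOESS correction, division by the negative-control median and log2 transformation followed.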

[1] = 0.25 µM, library screen: screen1, EWS-FLI1 expression: high (no doxycycline)
[2] = 0.25 µM, library screen: screen1, EWS-FLI1 expression: low (doxycycline-induced shRNA knockdown)
[3] = 2.5 µM, library screen: screen1, EWS-FLI1 expression: high (no doxycycline)
[4] = 2.5 µM, library screen: screen1, EWS-FLI1 expression: low (doxycycline-induced shRNA knockdown)
[5] = 0.103 µM, library screen: screen3, EWS-FLI1 expression: high (no doxycycline)
[6] = 0.103 µM, library screen: screen3, EWS-FLI1 expression: low (doxycycline-induced shRNA knockdown)
[7] = 0.308 µM, library screen: screen3, EWS-FLI1 expression: high (no doxycycline)
[8] = 0.308 µM, library screen: screen3, EWS-FLI1 expression: low (doxycycline-induced shRNA knockdown)
[9] = 0.926 µM, library screen: screen3, EWS-FLI1 expression: high (no doxycycline)
[10] = 0.926 µM, library screen: screen3, EWS-FLI1 expression: low (doxycycline-induced shRNA knockdown)
[11] = 2.8 µM, library screen: screen3, EWS-FLI1 expression: high (no doxycycline)
[12] = 2.8 µM, library screen: screen3, EWS-FLI1 expression: low (doxycycline-induced shRNA knockdown)
[13] = 8.3 µM, library screen: screen3, EWS-FLI1 expression: high (no doxycycline)
[14] = 8.3 µM, library screen: screen3, EWS-FLI1 expression: low (doxycycline-induced shRNA knockdown)
[15] = 25 µM, library screen: screen3, EWS-FLI1 expression: high (no doxycycline)
[16] = 25 µM, library screen: screen3, EWS-FLI1 expression: low (doxycycline-induced shRNA knockdown)
[17] = 0.25 µM, library screen: screen2, EWS-FLI1 expression: high (no doxycycline)
[18] = 0.25 µM, library screen: screen2, EWS-FLI1 expression: low (doxycycline-induced shRNA knockdown)
[19] = 2.5 µM, library screen: screen2, EWS-FLI1 expression: high (no doxycycline)
[20] = 2.5 µM, library screen: screen2, EWS-FLI1 expression: low (doxycycline-induced shRNA knockdown)
[21] = 0.025 µM, library screen: screen1, EWS-FLI1 expression: high (no doxycycline)
[22] = 0.025 µM, library screen: screen1, EWS-FLI1 expression: low (doxycycline-induced shRNA knockdown)
[23] = 25 µM, library screen: screen1, EWS-FLI1 expression: high (no doxycycline)
[24] = 25 µM, library screen: screen1, EWS-FLI1 expression: low (doxycycline-induced shRNA knockdown)

Measured: cell viability (log2)

CC1=C(C(=O)OCC2CCCO2)C(c2coc3ccccc3c2=O)C2=C(CCCC2=O)N1 (centres undefined)
inactive: [1] 0.0728 | [2] 0.022 | [3] 0.00147 | [4] 0.0061

COc1ccc2c(c1)OC1CC1(c1ccccc1OC)C2=O (centres undefined)
inactive: [1] 0.0685 | [2] 0.0535 | [3] 0.0294 | [4] 0.0412

COc1ccc(OC)c(CN2CCN(Cc3ccco3)CC2)c1
inactive: [1] 0.136 | [2] 0.00829 | [3] 0.0712 | [4] 0.0546

C=C1C[C@]23C[C@@]1(O)CC[C@H]2[C@@]12C=C[C@H](O)C(C)(C(=O)O1)[C@H]2[C@@H]3C(=O)O
inactive: [1] 0.0797 | [2] -0.049 | [3] 0.109 | [4] 0.00256

CC(C)C[C@H](NC(=O)[C@H](Cc1ccccc1)NC(=O)c1cnccn1)B(O)O
inactive: [6] -0.0845
active: [5] -0.242 | [7] -2.56 | [8] -0.914 | [9] -3.95 | [10] -1.75 | [11] -4.24 | [12] -4.06 | [13] -4.26 | [14] -3.84 | [15] -4.26 | [16] -4.16

CC(C)C[C@H](NC(=O)[C@@H](O)[C@H](N)Cc1ccccc1)C(=O)O
inactive: [17] 0.185 | [18] -0.00499 | [19] 0.106 | [20] 0.0581

CC(C)C[C@H](NC(=O)[C@H](O)[C@H](N)Cc1ccccc1)C(=O)O
inactive: [17] 0.14 | [18] 0.0402 | [19] 0.0931 | [20] 0.0118

O=C(Nc1ccccc1Cl)C1c2ccccc2Oc2ccccc21
inactive: [1] 0.0923 | [2] 0.0427 | [3] 0.118 | [4] 0.00942

COC1CCC2(C)C(CCC3C2CCC2(C)C(C(C)CCCC(C)C)CCC32)C1 (centres undefined)
inactive: [1] -0.00918 | [2] 0.0236 | [3] 0.0903 | [4] 0.091

CCCCCCCCCC(=O)NC(CN1CCOCC1)C(O)c1ccccc1 (centres undefined)
active: [17] -0.53 | [18] -0.533 | [19] -1.39 | [20] -2.57

CCCCOc1ccc(OCCCN2CCOCC2)cc1
inactive: [1] 0.172 | [2] 0.0279 | [3] 0.124 | [4] 0.0578

CCN1CCCC(OC(=O)C(c2ccccc2)c2ccccc2)C1 (centres undefined)
inactive: [1] 0.0616 | [2] 0.0736 | [3] 0.223 | [4] -0.0423

Cc1ccc(C(=O)NCCSc2ccccn2)cc1
inactive: [1] 0.109 | [2] 0.00816 | [3] 0.117 | [4] -0.0564

Cn1cnnc1SCC(=O)N1c2ccccc2C(C)(c2ccccc2)CC1(C)C (centres undefined)
inactive: [1] 0.078 | [2] 0.058 | [3] 0.127 | [4] 0.198

C[C@@H]1CC[C@H]2[C@](C)(CO)[C@@H](O)CC[C@]2(C)[C@@]12CC[C@@](CO)(CCO)O2
inactive: [1] 0.0457 | [2] -0.0603 | [3] 0.0942 | [4] 0.112

CC(C)(C)c1onc(OCP(=O)(O)O)c1CC(N)C(=O)O (centres undefined)
inactive: [17] -0.0656 | [18] 0.0767 | [19] 0.0137 | [20] 0.0837

N=C(N)c1ccc(N)cc1
inactive: [17] 0.132 | [18] 0.0859 | [19] 0.0987 | [20] 0.121

CCOC(=O)c1ccc(N)cc1
inactive: [1] 0.113 | [2] 0.151 | [3] 0.0778 | [4] 0.18

N=C1C=CC(=C(c2ccc(N)cc2)c2ccc(N)cc2)C=C1
active: [1] -0.412 | [2] -0.563 | [3] -3.76 | [4] -3.35

CC(C)c1c(O)c(-c2cc3c(c(C(C)C)c2O)CCC2C(C)(C)CCCC32C)cc2c1CCC1C(C)(C)CCCC21C (centres undefined)
inactive: [1] 0.108 | [2] 0.109 | [3] 0.0993 | [4] 0.112

COC1=C(OC)C(=O)C(C/C=C(\C)CC/C=C(\C)CC/C=C(\C)CC/C=C(\C)CC/C=C(\C)CC/C=C(\C)CC/C=C(\C)CC/C=C(\C)CC/C=C(\C)CCC=C(C)C)=C(C)C1=O
inactive: [1] 0.0717 | [2] 0.153 | [3] 0.193 | [4] 0.233

COc1c(C)c2c(c(O)c1C/C=C(\C)CCC(=O)O)C(=O)OC2
active: 25 µM, library screen: screen2, EWS-FLI1 expression: high (no doxycycline) -0.533 | 25 µM, library screen: screen2, EWS-FLI1 expression: low (doxycycline-induced shRNA knockdown) -0.259 | [15] -0.488 | [16] -0.403
inactive: 0.025 µM, library screen: screen2, EWS-FLI1 expression: high (no doxycycline) 0.0161 | 0.025 µM, library screen: screen2, EWS-FLI1 expression: low (doxycycline-induced shRNA knockdown) 0.0434 | [5] 0.108 | [6] 0.173 | [1] 0.047 | [2] -0.0419 | [17] 0.0974 | [18] 0.108 | [7] 0.00407 | [8] 0.0569 | [9] 0.0822 | [10] 0.0245 | [3] 0.0367 | [4] 0.00349 | [19] 0.137 | [20] -0.00198 | [11] 0.147 | [12] 0.096 | [13] -0.0618 | [14] -0.0369

COc1c(C)c2c(c(O)c1C/C=C(\C)CCC(=O)OCCN1CCOCC1)C(=O)OC2
active: [15] -0.48 | [16] -0.33
inactive: [5] 0.051 | [6] 0.0315 | [7] 0.00041 | [8] 0.00916 | [9] -0.00635 | [10] 0.0426 | [11] 0.0529 | [12] 0.0135 | [13] -0.0785 | [14] 0.0651

C(#CC12CC3CC(CC(C3)C1)C2)CN1CCOCC1
inactive: [1] 0.0887 | [2] 0.0273 | [3] 0.163 | [4] 0.0455

Brc1ccccc1CN1CCN(Cc2ccco2)CC1
inactive: [1] 0.15 | [2] 0.0476 | [3] 0.0744 | [4] 0.0303

Cn1c(=O)[nH]c(=O)c2[nH]cnc21
inactive: [1] 0.136 | [2] -0.0262 | [3] 0.111 | [4] 0.0112

C=C(C)C1COc2cc3oc(=O)ccc3cc2O1 (centres undefined)
inactive: [1] 0.0489 | [2] 0.0843 | [3] 0.0665 | [4] 0.127

COc1ccc2c(c1)OC[C@@H](Cc1ccc(OC)c(OC)c1)[C@H]2O
inactive: [1] 0.0776 | [2] -0.01 | [3] 0.0904 | [4] -0.0561

C[N+]1(C)C2CC[C@H]1CC(OC(=O)C(O)c1ccccc1)C2 (some centres undefined)
inactive: [1] 0.0981 | [2] 0.0981 | [3] 0.164 | [4] -0.0226

O=c1oc2cc3occc3cc2c2oc3cc4c(cc3c12)OCO4
inactive: [1] 0.103 | [2] -0.01 | [3] 0.0469 | [4] 0.0004

OC[C@@H](O)C(O)[C@H](O)CO
inactive: [1] 0.179 | [2] 0.0545 | [3] 0.145 | [4] 0.0215

O=C(O)c1cc(NCc2cc(O)ccc2O)ccc1O
active: [3] -0.24 | [23] -0.388
0.324: [1]
inactive: [21] 0.268 | [22] -0.135 | [2] 0.0214 | [4] -0.0017 | [24] 0.0315

O=C(O)c1cc(N(Cc2ccccc2O)Cc2cc(O)ccc2O)ccc1O
inactive: [21] 0.17 | [22] 0.0496 | [1] 0.173 | [2] 0.132 | [3] 0.0556 | [4] 0.0297 | [23] 0.0931 | [24] 0.144

O=C(O)c1cc(O)ccc1O
inactive: [1] 0.00691 | [2] 0.0897 | [3] 0.0219 | [4] 0.0883

Cc1ccncc1Nc1ncccc1C(=O)Nc1ccc(C2(C#N)CCCC2)cc1
inactive: [5] 0.0267 | [6] 0.0194 | [7] 0.0111 | [8] -0.0325 | [9] -0.00588 | [10] -0.00768 | [11] -0.00204 | [12] -0.0249 | [13] 0.00934 | [14] -0.0211 | [15] -0.0197 | [16] 0.0222

Cc1ccc(NC(=O)c2ccc(CN3CCN(C)CC3)cc2)cc1Nc1nccc(-c2cccnc2)n1
active: [15] -0.195
inactive: [5] 0.102 | [6] 0.119 | [7] 0.178 | [8] 0.125 | [9] 0.121 | [10] 0.129 | [11] 0.135 | [12] 0.128 | [13] 0.122 | [14] 0.126 | [16] 0.146

Cc1cn(-c2cc(NC(=O)c3ccc(C)c(Nc4nccc(-c5cccnc5)n4)c3)cc(C(F)(F)F)c2)cn1
inactive: [5] 0.0821 | [6] 0.114 | [7] 0.0305 | [8] 0.0807 | [9] 0.00582 | [10] 0.101 | [11] -0.0305 | [12] 0.116 | [13] 0.0184 | [14] 0.0705 | [15] -0.057 | [16] 0.0892

Cc1ccc(NC(=O)c2ccc(CN3CCN(C)CC3)cc2)cc1Nc1nc(-c2cccnc2)cs1
inactive: [5] 0.122 | [6] 0.0762 | [7] 0.0521 | [8] 0.0956 | [9] 0.0749 | [10] 0.0933 | [11] 0.0638 | [12] 0.131 | [13] 0.061 | [14] 0.0802 | [16] 0.154
active: [15] -0.709

O=C(NCO)c1cccnc1
0.28: [1]
inactive: [2] 0.147 | [3] 0.255 | [4] 0.103

Nc1ccccc1NC(=O)c1ccc(CNc2nccc(-c3cccnc3)n2)cc1
inactive: [5] 0.0488 | [6] 0.158 | [7] 0.0583 | [8] 0.0629 | [9] -0.0966 | [10] 0.141 | [12] 0.00492
active: [11] -0.554 | [13] -1.39 | [14] -0.431 | [15] -3.23 | [16] -1.08
